Screens from PubChem.
The list is not random: actives were taken first. Their share in the collection is about 2.3%.
Tau fibril ThT – blocks human tau fibril formation measured by thioflavin T. P10636. recombinant tau K18 P301L, heparin-induced fibrillization, ThT fluorescence. Potency, µM (top dose mostly 57.4 µM), usual class: inhibitors. actives 2.1% (n = 270,000); note: nearly all actives have a fitted effect of over 55% in size
Target sequence (P10636 561-689 P618L limits assumed): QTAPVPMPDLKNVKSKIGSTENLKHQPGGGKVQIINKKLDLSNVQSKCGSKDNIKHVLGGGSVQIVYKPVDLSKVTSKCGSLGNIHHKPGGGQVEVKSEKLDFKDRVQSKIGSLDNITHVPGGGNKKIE
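In this qHTS, human K18 P301L tau is incubated with compound and heparin for 6 hr at 37 C, and Thioflavin T fluorescence then reports fibril load.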
Tau fluor cs – counter-screen for tau fibril formation inhibitors | tau K18 P301L Alexa594 fluorescence, heparin fibrillization | Potency, µM (top dose mostly 57.7 µM) | actives 0.93% (n = 280,000); note: nearly all actives have a fitted effect of over 55% in size
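Human tau K18 P301L (15 uM unlabeled, 0.24 uM Alexa 594-labeled) in 100 mM sodium acetate pH 7 with 20 uM heparin, 6 hr at 37 C. ThT 30 uM added, 1 hr ambient; Alexa 594 FP and total fluorescence read at 555/632 nm.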
USP1 inh – USP1/UAF1 (human) deubiquitinase inhibition; O94782; AID 743255; recombinant USP1/UAF1, Ub-Rhodamine cleavage fluorescence; Potency, µM (top dose mostly 57.1 µM), most hits filed as inhibitors; actives 0.23% (n = 390,000); note: nearly all actives have a fitted effect of over 60% in size
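Step one: compound is pinned into 1nM USP1/UAF1 in HEPES pH 7.8 buffer with TCEP. Step two: 15 min room-temperature incubation. Step three: Ub-Rho (150nM final) starts cleavage, tracked by fluorescence over six one-minute reads.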
Tau FP inhib – inhibitors of human tau fibril formation; Potency, µM (doses to about 57.7 µM), most hits filed as inhibitors; actives 0.39% (n = 280,000); K18 P301L tau heparin fibrillization, Alexa594 FP, 6 h; note: nearly all actives have a fitted effect of over 55% in size
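Recombinant K18 P301L […], labeled with Alexa 594 at 0.24 uM over 15 uM unlabeled; heparin inducer 20 uM final; 37 C, 6 hr; FP endpoint.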
Coupling enz – counter-screen for Giardia aldolase inhibitors: coupling enzyme system. actives 0.67% (n = 290,000). coupling enzyme system counterscreen, AmpLite Red fluorescence. activity change, negative = inhibition, % at 58.2 µM, hits read low; in the data active = activity change below about -30%
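Activity here indicates interference with the coupling reaction, not aldolase inhibition. Compounds at 57.5 uM final met coupling enzymes for 10 min at RT; substrate and AmpLite Red detection followed, with a 525/598 nm fluorescence read after 20 min.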
A number is an active result; 0 = inactive; ? = inconclusive; - = no result given; [ ] = another dose, or the depositor's remark. Unless noted, calls come from the whole dose curve; as a rule, active = well fitted curve in the direction sought with a large enough effect; inconclusive = small, poorly fitted or top-dose-only effect, or another doubt; inactive = no such curve, though single readings can be large; an effect the other way counts as inactive or inconclusive.

SMILES	Tau fibril ThT	Tau fluor cs	USP1 inh	Tau FP inhib	Coupling enz
CCN(C(=O)COC(=O)/C=C/c1c(C)nn(-c2ccccc2)c1C)c1c(N)n(Cc2ccccc2)c(=O)[nH]c1=O	-	-	0	-	-
N#CC12C(N)=NC3(OCCO3)C1(C#N)C1=C(CCC1)NC2c1ccccc1 (stereo not drawn)	?	0	0	0	0
COc1ccc(OC)c(S(=O)(=O)N2CCC(C(=O)NC3CCCCC3)CC2)c1	-	-	0	-	0
COc1ccc2nc(-n3c(C)ccc3C)sc2c1	?	0	0	0	0
CC1CCC(C(=O)O)NC1c1ccc(-c2ccco2)cc1 (stereo not drawn)	0[11.5 µM]	0[11.6 µM]	-	0[11.6 µM]	0
COC1=CC(=O)c2c(ccc3ncnc(N)c23)C1=O	-	-	0.89µM	-	-
O=[N+]([O-])c1ccccc1-c1ccc(/C=N/n2cnnc2)o1	?	0	0	0	0
N#C/C(=C\N1CCN(Cc2ccc3c(c2)OCO3)CC1)c1nc2ccccc2s1	?	?	31.6µM	0	0
Cc1ccc(/C=C2\C(=O)ON=C2c2ccccc2)o1	?	0	0	0	0
CC(CNC(=O)c1ccc(CSc2nc3ccncc3n2Cc2cccc(F)c2)cc1)c1ccccc1 (stereo not drawn)	0	0	0	0	-
FC(F)(F)c1cccc(-c2nc3nc(Cl)c(Cl)nc3[nH]2)c1	0	0	0	0	-36.1
O=C(Cn1cc(SCc2ccc(Cl)cc2)c2ccccc21)N1CCCC1	?	0	0	0	-
CCCOc1ccc(C2C(=O)N(C3CCCCCC3)CC(=O)N2Cc2ccccc2OC)cc1OC (stereo not drawn)	0	0	0	0	-
COc1cc(OC)c(OC)cc1/C=C1\CC(C)C/C(=C\c2cc(OC)c(OC)cc2OC)C1=O (stereo not drawn)	-	-	35µM	-	0
COCCCNC(=O)/C=C/c1ccc(Cl)cc1Cl	0	0	0	0	0
CCOC(=O)/C(=C/c1ccc(OC(=O)c2ccccc2)cc1)C(C)=O	?	0	0	0	0
CCN(CC)c1ccc(/C=C(/C#N)C(=O)NC(C)C)o1	?	0	25µM	0	0
Nc1nc(-c2ccccc2)c(N=Nc2cccc3ccccc23)s1	2.8µM	3.2µM[quencher]	0	18µM	0
CC1=C(C(=O)OC(C)C)C2(O)C(=O)c3ccccc3C2(O)N1 (stereo not drawn)	7.08µM	0	0	?	0
Cc1ccc(C(=O)COC(=O)CCC(=O)Nc2ccc(Oc3cc(C)ccc3C(C)C)cc2)cc1	0	0	0	0	-
COC(=O)[C@@H]1CC[C@H](C)[C@@H](c2ccc(C)cc2)N1C(=O)c1ccc(/C=N\OC[C@@H](O)[C@H]2O[C@H]3OC(C)(C)O[C@H]3[C@@H]2O)cc1	0[11.5 µM]	0[11.6 µM]	-	0[11.6 µM]	0
O=C1c2cccc3c2C2(O)c4c1cccc4C(=O)c1cccc(c12)C3=O	-	-	0	-	-
C/C(=N\Nc1ccc([N+](=O)[O-])cc1)c1cc2ccccc2o1	2.82µM	8.91µM[quencher]	?	0	0
COc1cc(/C=N/NC(=O)c2cc(-c3cccc(OC(C)C)c3)nc3ccccc23)ccc1O	-	-	0	-	-
CCOC(=O)CCN	-	-	0	-	-
SMILES	Tau fibril ThT	Tau fluor cs	USP1 inh	Tau FP inhib	Coupling enz
COc1ccc(Br)cc1[C@@H]1Nc2ccc(C(=O)O)cc2[C@@H]2C=CC[C@@H]21	?	0	0	0	-
CC1C/C(=C\c2cccnc2)C(=O)/C(=C/c2cccnc2)C1 (stereo not drawn)	7.1µM	0	0	?	0
CCOc1ccccc1CNC(=O)CCCn1c(=O)c2cccn2c2cccnc21	0	0	0	0	-
CCc1nnc(NC(=O)CSc2nc3c(cc2C#N)CCC3)s1	2µM	0	0	0	0
CCNC(=S)Nc1ccc(C)c(S(=O)(=O)Nc2ccccc2OC)c1	0	0	0	0	0
O=C(NCCOc1ccccc1)C1CCC(=O)N(CCCN2CCCC2=O)C1 (stereo not drawn)	-	-	0	-	-
Cc1ccc(S(=O)(=O)Nc2ccccc2C(=O)Nc2nc(-c3ccc(F)cc3)cs2)cc1	0	0	0	0	0
COc1ccc(NS(=O)(=O)c2ccc3nc(COc4cccc5ccccc45)[nH]c3c2)cc1	0	10µM[quencher]	0	22.4µM	0
COc1cccc(Cn2c(=O)n(-c3ccc(Br)cc3F)c(=O)c3sc4ccccc4c32)c1	0	0	?	?	-
COc1cc2[nH]c3c(=O)n(CCN(C(C)C)C(C)C)cnc3c2cc1OC	0	0	0	0	-45.3
Cc1ccc(NC(=O)C2CCCN2S(=O)(=O)c2ccc3nc(-c4ccccc4)[nH]c3c2)cc1C (stereo not drawn)	0	32µM[quencher]	0	?	-
Cc1[nH][nH]c(=O)c1C(c1ccc(-c2cccc(C(=O)O)c2)o1)c1c(C)[nH][nH]c1=O	14µM	0	?	?	-31
CCc1cccc(NC(=O)Cn2c(=O)n(Cc3ccccc3)c(=O)c3c2c2cc(OC)ccc2n3C)c1	0	0	0	0	-
COc1ccc(NC(=O)Nc2ccc3c(c2)N(C)C(=O)CS3)cc1Cl	?	6.3µM[quencher]	0	?	0
COc1ccc(OC)c(Nc2c3ccccc3nc3ccccc23)c1	-	-	0	-	0
Cc1nc(NC(=O)c2ccccc2)sc1-c1csc(NCc2ccccc2)n1	?	12.6µM[quencher]	0	?	0
O=C(O/N=C\c1ccc(N2CCOCC2)c([N+](=O)[O-])c1)c1ccc(F)cc1	5µM	0	0	0	0
O=C(COC(=O)C12CC3CC(CC(O)(C3)C1)C2)Nc1cccc(Br)c1	-	-	0	-	-
COc1ccc(CC(=O)Nc2ccc3nc(N4CCCCC4)cc(C)c3c2)cc1	?	13µM[quencher]	0	0	-
C=CCn1c(O)c(N=NC(=O)CNC(=O)/C=C/c2ccc(OC)cc2)c2ccccc21	13µM	0	0	0	0
CCOC(=O)C1=C(C)N[C@@]2(O)c3ccccc3C(=O)[C@@]12O	3.55µM	0	0	?	0
O=C(OCC1OC(OC(=O)c2cc(O)c(O)c(OC(=O)c3cc(O)c(O)c(O)c3)c2)[C@@H](OC(=O)c2cc(O)c(O)c(OC(=O)c3cc(O)c(O)c(O)c3)c2)C(OC(=O)c2cc(O)c(O)c(OC(=O)c3cc(O)c(O)c(O)c3)c2)C1OC(=O)c1cc(O)c(O)c(OC(=O)c2cc(O)c(O)c(O)c2)c1)c1cc(O)c(O)c(OC(=O)c2cc(O)c(O)c(O)c2)c1 (stereo partly drawn)	1.26µM	0.501µM[quencher]	-	?	0
C=CCOc1ccc(/C=C2\SC(=S)N(C(C(=O)O)c3ccccc3)C2=O)cc1 (stereo not drawn)	22.4µM	0	0	0	0
CCN(CC)C(=O)Cn1c(=O)n(Cc2ccc(C(=O)NCCc3ccc(OC)c(OC)c3)cc2)c(=O)c2ccccc21	0	0	0	0	-
Nc1cccc(Oc2c(F)c(F)c(Oc3cccc(N)c3)c(F)c2F)c1	?	6.3µM[quencher]	0	?	0
SMILES	Tau fibril ThT	Tau fluor cs	USP1 inh	Tau FP inhib	Coupling enz
Cc1ccc(-c2nnc(SCc3ccccc3C#N)o2)cc1	0	0	0	0	-
Cc1ccc(C(=O)c2ccc([N+](=O)[O-])cc2)cc1C	?	0	0	0	0
CC(C)=CCc1c(O)cc2occ(-c3ccc4c(c3)OCO4)c(=O)c2c1O	0	?	-	8.9µM	0
COc1c(C)cccc1C(=O)Nc1ccc(N2CCOCC2)c(Cl)c1	?	0	0	0	-35
COc1ccc(Nc2cc(C)c3cc(NC(=O)Cc4ccc(Cl)cc4)ccc3n2)cc1	11µM	5µM[quencher]	0	0	-
CC[n+]1c(/C=C/N(C)c2ccccc2)oc2ccc(Cl)cc21	0	0	0	0	-32.5
